Laboratory results taken from PubChem BioAssay AID1259418 (Broad Institute, 2018).
In all, about 3,400 compounds went through this assay and about 840 (25%) were called active. Roughly 11% stayed inconclusive and do not appear here. A selection follows. Potency and affinity values are given separately. Unmarked numbers belong to inactive results.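 The calls were made as follows: active = fitted half-maximal concentration of signal decrease at or below twice the sample's top tested concentration; inconclusive = flat curve between -70 and -30 percent, or poor fit; inactive = flat within 30 percent, signal rise, or potency above limit.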

Test: inhibitors of Toxoplasma growth in IFN-γ-primed HeLa – cell-based, ME49Luc, luciferase, 72 h, dose response (AID 1259418)
Conditions: T. gondii ME49Luc in IFN-y HeLa, stronger effect = lower value, -100% = high-dose IFN-γ control wells; at 19.5 µM unless noted

With `Cc1cccc(-c2nc(Cn3nnc(-c4nc(-c5ccc(Cl)cc5)no4)c3C)c(C)o2)c1` as the compound, how does the max activity read?
The max activity was 25.6%.

For `O=C(NCCc1csc(-c2ccccc2)n1)C1CCN(C(=O)CCc2ccccc2)CC1`, which max activity is on record?
The max activity was -11.1%.

Which max activity does the source give for `CCCCC[C@H](CC(=O)NO)C(=O)N[C@H](C(=O)N1CCC[C@H]1CO)C(C)C` here?
Its max activity is 15.6%.

For `CCOc1ccccc1-c1nc(Cn2c(=O)c3c(C)cc(C)nc3n(-c3ccccc3)c2=O)c(C)o1`, which max activity is on record?
The max activity was 5.33% [at 0.16 µM].

Which max activity does the source give for `CC[C@H](C(=O)N1CCCC[C@H]1C(=O)O[C@H](CCc1ccc(OC)c(OC)c1)c1cccc(OCC(=O)NCCNC(=O)COc2cccc([C@@H](CCc3ccc(OC)c(OC)c3)OC(=O)[C@@H]3CCCCN3C(=O)[C@@H](CC)c3cc(OC)c(OC)c(OC)c3)c2)c1)c1cc(OC)c(OC)c(OC)c1` here?
The max activity was -14% [at 5 µM].

Which max activity does the source give for `Cc1ccc(C)c(-c2coc(-c3ccc(NC(=O)NC4CCCCC4)cc3)n2)c1` here?
Its max activity is 6.93% [at 0.16 µM].

With `N#Cc1cccc(-c2ccc3c(c2)[C@H]2[C@H](CCN2Cc2ccc4c(c2)OCO4)[C@@H](CO)N3)c1` as the compound, how does the max activity read?
Its max activity is 21.2% [at 10 µM].

Which max activity does the source give for `N#Cc1cccc(-c2ccc3c(c2)[C@H]2[C@H](CCN2Cc2ccc4c(c2)OCO4)[C@H](CO)N3)c1` here?
Its max activity is 17.9% [at 10 µM].

For `C/C=C/c1ccc([C@@H]2[C@@H](CO)N3C(=O)CN(C(=O)Nc4cccc(OC)c4)C[C@@H]23)cc1`, which max activity is on record?
Its max activity is 27% [at 10 µM].

Which max activity does the source give for `CCCC#Cc1ccc([C@@H]2[C@H]3CN(C(=O)Nc4cccc(F)c4)CC(=O)N3[C@H]2CO)cc1` here?
Its max activity is 7.32% [at 0.16 µM].

Which max activity does the source give for `C/C=C/c1ccc([C@H]2[C@H]3CN(C(=O)Nc4cccc(OC)c4)CC(=O)N3[C@H]2CO)cc1` here?
Its max activity is -12% [at 21 µM].

With `CC(C)CC(=O)N1CCC(C(=O)NCCc2csc(-c3cccs3)n2)CC1` as the compound, how does the max activity read?
Its max activity is 7.82%.

Which max activity does the source give for `Cc1ccc(C)c(-c2coc(-c3ccc(NC(=O)Nc4ccc5c(c4)OCO5)cc3)n2)c1` here?
Its max activity is 81.1%.

For `CCc1nc(OCC(=O)Nc2cccc(C)c2)c2ccccc2n1`, which max activity is on record?
The max activity was -9.62% [at 1.35 µM].

Which max activity does the source give for `Cc1cccc(OCC(=O)N2CSC[C@@H]2C(=O)NCCc2csc(-c3ccccc3)n2)c1` here?
Its max activity is -20.7% [at 0.68 µM].

Which max activity does the source give for `Cc1ccc2c(c1C)-n1cccc1C1(CCN(C(=O)c3c(F)cccc3F)CC1)N2` here?
Its max activity is -8.13% [at 0.16 µM].

With `NC(=O)C1(N2CCCCC2)CCN(c2ncc(NC(=O)c3cccs3)cc2C(=O)O)CC1` as the compound, how does the max activity read?
Its max activity is 8.78% [at 0.16 µM].

Which max activity does the source give for `CSc1cccc(NC(=O)Nc2ccc(-c3nc(-c4ccc(C)cc4)co3)cc2)c1` here?
The max activity was 26.9%.

With `O=C(Cn1c(=O)c(S(=O)(=O)c2ccccc2)cc2ccccc21)NC1CCCCC1` as the compound, how does the max activity read?
Its max activity is 2.73%.

For `Fc1ccc(CSc2nc(NCc3ccco3)c3ccccc3n2)cc1`, which max activity is on record?
The max activity was -10.7% [at 2.6 µM].

Which max activity does the source give for `Cc1nc(-c2cc(S(=O)(=O)N3CCC(Cc4ccccc4)CC3)c(C)s2)sc1C` here?
The max activity was 9.1% [at 0.16 µM].

For `CCOc1ccccc1-c1nc(CSc2nc3c(c(=O)[nH]2)CN(CCOC)CC3)c(C)o1`, which max activity is on record?
The max activity was 20.2% [at 10 µM].

For `CCc1nc(OCC(=O)Nc2ccccc2F)c2ccccc2n1`, which max activity is on record?
Its max activity is 12.8% [at 10 µM].

With `COc1ccc(NC(=O)CN2CCC3(CC2)N=C(c2cccc(F)c2)C(=O)N3)cc1Cl` as the compound, how does the max activity read?
The max activity was 18.3% [at 5 µM].

For `Cc1ccc(CSC2=Nc3ccccc3C3=NC(CC(=O)NC4CCCCC4)C(=O)N23)c(C)c1` (centres undefined), which max activity is on record?
Its max activity is 15.1% [at 5 µM].

Which max activity does the source give for `O=C(CN1CCC2(CC1)N=C(c1ccc(F)cc1)C(=O)N2)Nc1ccccc1C(F)(F)F` here?
The max activity was 7.82% [at 10 µM].

For `O=C(COc1ccccc1Cl)Nc1cncc(-c2nc3ccccc3o2)c1`, which max activity is on record?
Its max activity is -6.28% [at 2.6 µM].

Which max activity does the source give for `COc1cccc(N(Cc2nc(-c3ccccc3)oc2C)S(=O)(=O)c2ccccc2)c1` here?
Its max activity is -4.33%.

Which max activity does the source give for `COc1ccc(N(Cc2nc(-c3cccc(C)c3)oc2C)S(=O)(=O)c2ccc(C)cc2)cc1` here?
The max activity was -7.34% [at 1.35 µM].

With `COc1cccc(N(Cc2nc(-c3cccc(Cl)c3)oc2C)S(=O)(=O)c2ccccc2)c1` as the compound, how does the max activity read?
The max activity was 9.67% [at 0.68 µM].

With `COc1ccc(N(Cc2nc(-c3cccc(Cl)c3)oc2C)S(=O)(=O)c2ccc(OC)cc2)cc1` as the compound, how does the max activity read?
The max activity was -8.48% [at 2.6 µM].

Which max activity does the source give for `COc1ccc(N(Cc2nc(-c3cccc(C)c3)oc2C)S(=O)(=O)c2ccc(OC)cc2)cc1` here?
The max activity was -8.14% [at 0.35 µM].

For `COc1ccc(CC(=O)N2CCC3(CC2)Nc2cc(F)ccc2-n2cccc23)cc1OC`, which max activity is on record?
The max activity was 6.12% [at 2.6 µM].

Which max activity does the source give for `COc1ccc(-c2nc3c(s2)CN(S(=O)(=O)c2ccc(C(C)C)cc2)CC3)cc1` here?
Its max activity is 10.1% [at 0.16 µM].

Which max activity does the source give for `CCCN1CCc2nc(SCc3nc(-c4ccc(OCC)c(OC)c4)oc3C)[nH]c(=O)c2C1` here?
Its max activity is 28.6% [at 0.16 µM].

For `Cc1ccc(-c2coc(-c3ccc(NC(=O)Nc4ccc(F)cc4)cc3)n2)cc1`, which max activity is on record?
Its max activity is 8.43% [at 10 µM].

With `Cc1c(-c2n[nH]c(=S)n2-c2ccccc2)sc2nc3n(c(=O)c12)CCC3` as the compound, how does the max activity read?
The max activity was -9.68% [at 0.16 µM].

Which max activity does the source give for `CCc1cccc(NC(=O)COc2nc(CC)nc3ccccc23)c1` here?
Its max activity is -10.7% [at 10 µM].

Which max activity does the source give for `Cn1c(=O)c(C(=O)Nc2ccccc2)cc2cccnc21` here?
The max activity was 14.2% [at 2.6 µM].

For `Cc1nc(OCC(=O)NCc2ccccc2)c2ccccc2n1`, which max activity is on record?
Its max activity is 19.6% [at 0.16 µM].

For `Cn1cccc1C(=O)Nc1ccc2c(c1)CCC(=O)N2`, which max activity is on record?
The max activity was 85.5%.

For `CCc1nc(OCC(=O)Nc2ccccc2Cl)c2ccccc2n1`, which max activity is on record?
The max activity was -7.29% [at 1.35 µM].

With `Cc1nc(C)c(C(=O)N2CCCC2c2nc(-c3ccc(F)cc3F)no2)s1` (centres undefined) as the compound, how does the max activity read?
The max activity was 25.6% [at 10 µM].

For `CCc1nc(OCC(=O)Nc2c(C)cc(C)cc2C)c2ccccc2n1`, which max activity is on record?
Its max activity is 7.02% [at 2.6 µM].
